According to ChEMBL document CHEMBL1157539, “Thousands of chemical starting points for antimalarial lead identification” (Nature, 2010):

How the values were obtained:
Format in all cases: functional
[1] = test system: Plasmodium falciparum; test: GSK_TCMDC: Inhibition of Plasmodium falciparum 3D7 in whole red blood cells, using parasite LDH activity as an index of growth. Test compounds present at 2uM
[2] = test system: Plasmodium falciparum; test: GSK_TCMDC: Inhibition of Plasmodium falciparum Dd2 in whole red blood cells, using parasite LDH activity as an index of growth. Test compounds present at 2uM
[3] = test system: HepG2; test: GSK_TCMDC: Percent inhibition of human HepG2 cell line. Test compounds present at 10uM.

| SMILES | Inhibition [1] | Inhibition [2] | Inhibition [3] |
| --- | --- | --- | --- |
| FC(F)(F)c1ccc2[nH]c(-c3ccc(-c4cccc(CNCc5ccccc5)c4)cc3)nc2c1.O=C(O)C(F)(F)F | 100% | 43% | 0% |
| CCn1cnc2c(Nc3cccc([N+](=O)[O-])c3)nc(N3CCC(N4CCCCC4)CC3)nc21 | 98% | 35% | 31% |
| O=C(Nc1cccc(Cl)c1Cl)Nc1ccnc2ccccc12 | 100% | 47% | 31% |
| Nc1nc(N)c2c(ccc3[nH]ccc32)n1 | 88% | 0% | 58% |
| CC(C)CNCc1ccc(-c2cccc(CN(C(=O)NCCc3ccccc3)C3CCN(Cc4ccccc4)CC3)c2)cc1.O=C(O)C(F)(F)F | 100% | 94% | 91% |
| N#Cc1ccc(NC(=O)Nc2ccc(OC(F)(F)F)cc2)cc1 | 98% | 91% | 43% |
| CN(C)CCNCc1ccc(-c2cccc(-c3nc4ccccc4[nH]3)c2)cc1.O=C(O)C(F)(F)F | 100% | 63% | 31% |
| CCNc1cc(C(=O)N[C@@H](Cc2ccccc2)[C@H](O)CNC23CCC(CC2)C3)cc(N2CCCCS2(=O)=O)c1.Cl | 97% | 99% | 22% |
| COc1ccc(N2CCN(CCCCNC(=O)c3ccc(NC(=O)c4cc(C(F)(F)F)cc(C(F)(F)F)c4)cc3)CC2)c(OC)c1 | 100% | 99% | 30% |
| CC(C)N1CCN(C(CN2CCN(CCCOc3ccccc3-c3ccccc3)CC2)c2ccc(F)cc2)CC1.Cl (stereo unspecified) | 100% | 96% | 98% |
| CC1(C)[C@H]2CC[C@@H](CNc3nc(NCCc4c[nH]cn4)nc(Nc4ccc5c(c4)OCO5)n3)[C@@H]1C2 | 100% | 88% | 3% |
| O=C(Nc1cccc(-c2ccc(-c3nc4cc(F)ccc4[nH]3)s2)c1)c1ccncc1 | 96% | 29% | 74% |
| Cc1ccc(-c2noc(COc3ccccc3C(=O)NC3CCCC3)n2)cc1 | 89% | 92% | 9% |
| CCOc1ccc(N(CC)S(=O)(=O)c2cc(Br)cc3c2N(C(=O)C2CC2)CC3)cc1 | 99% | 97% | 0% |
| Cc1cccc2nc(-c3ccc(-c4ccc(CN5CCN(CC6CCCN(C)C6)CC5)cc4)cc3)[nH]c12.O=C(O)C(F)(F)F (stereo unspecified) | 100% | 99% | 91% |
| N#CN1CC[C@@H](OC(=O)N[C@@H]2C[C@H]2c2ccccc2)C1 | 84% | 56% | 0% |
| O=C(Nc1ccc([N+](=O)[O-])cc1Cl)c1cc2ccccc2cc1O | 94% | 28% | 6% |
| CCN1CCC(N(CCCCCCc2ccc(C(F)(F)F)cc2)C(=O)Cn2c(CCc3cccc(F)c3F)cc(=O)c3ccccc32)CC1.O=C(O)C(O)C(O)C(=O)O | 88% | 82% | 32% |
| CC(=O)c1cccc(Nc2nc3ccc(OCc4cc(Cl)cc(Cl)c4)c(C#N)c3[nH]2)c1 | 86% | 45% | 29% |
| O=C(Nc1ccc(-n2ccc(C(F)(F)F)n2)cc1)c1cccs1 | 89% | 67% | 6% |
| O=C(/C=C/c1ccc(Cl)c(Cl)c1)NCCCCCN1CCCN(C(=O)Nc2cccc(F)c2)CC1 | 97% | 4% | 20% |
| O=C(Nc1ccccc1Br)c1cn(-c2ccccc2)nc1-c1cccc([N+](=O)[O-])c1 | 92% | 36% | 7% |
| CCN(CCCN1CCCCC1)c1cc(C)nc(Nc2cc(Cl)cc(Cl)c2)n1.O=C(O)C(F)(F)F | 100% | 99% | 34% |
| CCOc1cc(C)ccc1N1CCN(CCN2CCC(NC(=O)c3ccc(-c4ccc(C#N)cc4)cc3)CC2)CC1 | 84% | 3% | 9% |
| Cc1ccc(Cl)c2sc(N3CCN(C(=O)c4ccc([N+](=O)[O-])o4)CC3)nc12 | 97% | 94% | 21% |
| Cl.N=C(N)NN=Cc1c2ccccc2c(Cl)c2c(Cl)cccc12 | 91% | 72% | 71% |
| Cc1cc(N[C@@H](Cc2ccccc2)C(=O)NCc2cccc(F)c2)nc(NCCOc2ccccc2)n1.O=C(O)C(F)(F)F | 97% | 7% | 0% |
